{
  "source": "PubChem BioAssay (Tox21)",
  "note": "Results filed as inconclusive are left out. Calls of active or inactive are those of the source. The call rests on the fitted dose curve; in most records, active means well fitted activation curve with a large enough effect in the repeat runs; inconclusive means weak or mixed curves; inactive means flat fitted curve, though single readings scatter. On the % scale 0 is the no-effect control and ±100 the full control effect; potency means the concentration at half of the fitted maximal effect.",
  "data": [
    {"assay": "A CellTox Green Cytotoxicity Assay to monitor cytotoxicity in HEK293 cells - 32 hour (AID 1224881); further: nearly all actives have a fitted effect of over 40% in size", "conditions": "CellTox Green fluorescence; series mostly up to 76.8 µM; cytotoxicity increase: at the top concentration", "how_it_was_run": "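Fluorescence from a DNA-binding dye excluded by viable cells was measured repeatedly in the same HEK293 wells (600 cells/well) during continuous compound exposure at 37 C. Each assay gives one read point: 0, 8, 16, 24, 32 or 40 h.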", "values": [
      {"smiles": "CSc1ccc(Oc2ccc(S(N)(=O)=O)cc2CN(C)C)cc1C", "cytotoxicity increase": "23.5% (inactive)"},
      {"smiles": "Cc1nccn1-c1ccc(Sc2cccc(C3(C(N)=O)CCOCC3)c2)cc1", "cytotoxicity increase": "2.84% (inactive)"},
      {"smiles": "C/C(=N/NC(=O)c1ccncc1)C(=O)O", "cytotoxicity increase": "6.1% [at 35.3 µM] (inactive)"},
      {"smiles": "CCCCCCCCCCCCCCC[C@H](O)[C@@H](N)CO", "Potency": "21.3 µM (active)"},
      {"smiles": "Cc1occc1C(=O)Nc1ccc(C(=O)N2CCC(F)(F)/C(=C\\C(=O)N3CCC(N4CCCCC4)CC3)c3ccccc32)cc1", "cytotoxicity increase": "0.946% [at 35.3 µM] (inactive)"},
      {"smiles": "O=C(OCCOCCO)c1ccccc1Nc1cccc(C(F)(F)F)c1", "cytotoxicity increase": "5.96% [at 35.3 µM] (inactive)"},
      {"smiles": "CO[Si](C)(OC)OC", "cytotoxicity increase": "-10.3% (inactive)"},
      {"smiles": "c1cc[c]([Bi]([c]2ccccc2)[c]2ccccc2)cc1", "cytotoxicity increase": "10.5% (inactive)"},
      {"smiles": "COC(=O)Nc1nc2ccc(C(=O)c3cccs3)cc2[nH]1", "cytotoxicity increase": "0.815% [at 35.3 µM] (inactive)"},
      {"smiles": "COc1cc2c(cc1OC)-c1cc(=Nc3c(C)cc(C)cc3C)n(C)c(=O)n1CC2", "cytotoxicity increase": "15.6% [at 35.3 µM] (inactive)"},
      {"smiles": "CCc1c2c(nc3ccc(OC(=O)N4CCC(N5CCCCC5)CC4)cc13)-c1cc3c(c(=O)n1C2)COC(=O)[C@]3(O)CC", "cytotoxicity increase": "8.86% [at 35.3 µM] (inactive)"},
      {"smiles": "CCc1cccc(N(C)C(N)=Nc2cccc3ccccc23)c1", "cytotoxicity increase": "-7.72% [at 35.3 µM] (inactive)"},
      {"smiles": "NC(=O)Nc1ccc(Cl)cc1", "cytotoxicity increase": "-1.9% (inactive)"}
    ]},
    {"assay": "A CellTox Green Cytotoxicity Assay to monitor cytotoxicity in HepG2 cells - 0 hour (AID 1224882); further: nearly all actives have a fitted effect of over 35% in size", "conditions": "CellTox Green fluorescence; series mostly up to 76.8 µM; cytotoxicity: at the top concentration", "how_it_was_run": "(§1)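 Real-time cytotoxicity: fluorescence of a cell-impermeant cyanine dye binding DNA of dead HepG2 cells, measured repeatedly (0–40 h) during compound exposure at 37 C. Cells seeded 600/well with reagent, dosed after 5 h.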", "values": [
      {"smiles": "CC(CCO)CCc1ccccc1", "note": "(centres undefined)", "cytotoxicity": "2.37% (inactive)"},
      {"smiles": "CSc1ccc(Oc2ccc(S(N)(=O)=O)cc2CN(C)C)cc1C", "cytotoxicity": "1.69% (inactive)"},
      {"smiles": "Cc1nccn1-c1ccc(Sc2cccc(C3(C(N)=O)CCOCC3)c2)cc1", "cytotoxicity": "0.56% (inactive)"},
      {"smiles": "ON(Cc1ccccc1)Cc1ccccc1", "cytotoxicity": "0.0453% (inactive)"},
      {"smiles": "CC(C)CCCCCOC(=O)CCCCC(=O)OCCCCCC(C)C", "cytotoxicity": "0.115% (inactive)"},
      {"smiles": "C[Si]1(C)O[Si](C)(C)O[Si](C)(C)O1", "cytotoxicity": "-6.68% (inactive)"},
      {"smiles": "CCCCN(CCCC)CCCOC(=O)c1ccc(N)cc1", "cytotoxicity": "-10.8% [at 35.3 µM] (inactive)"},
      {"smiles": "CCN(CC)CCNC(=O)c1ccc(NC(C)=O)cc1", "cytotoxicity": "-2.16% [at 35.3 µM] (inactive)"},
      {"smiles": "CC(C)CCCCCCOC(=O)CCCCC(=O)OCCCCCCC(C)C", "cytotoxicity": "-4.55% (inactive)"},
      {"smiles": "Nc1c(I)cc(I)c(C(=O)N(CCC(=O)O)c2ccccc2)c1I", "cytotoxicity": "4.27% [at 35.3 µM] (inactive)"},
      {"smiles": "O=C(C(=O)c1ccccc1)c1ccccc1", "cytotoxicity": "-1.14% (inactive)"},
      {"smiles": "Cc1ccc(/C=N/n2c(-c3ccccc3)csc2=S)cc1", "cytotoxicity": "2.5% [at 35.3 µM] (inactive)"},
      {"smiles": "Cc1occc1C(=O)Nc1ccc(C(=O)N2CCC(F)(F)/C(=C\\C(=O)N3CCC(N4CCCCC4)CC3)c3ccccc32)cc1", "cytotoxicity": "-0.114% [at 35.3 µM] (inactive)"},
      {"smiles": "CC[C@H](NC(=O)c1cc(F)ccc1NS(=O)(=O)c1cccc2cccnc12)c1ccccc1", "cytotoxicity": "23.5% (inactive)"},
      {"smiles": "O=C(OCCOCCO)c1ccccc1Nc1cccc(C(F)(F)F)c1", "cytotoxicity": "1.35% [at 35.3 µM] (inactive)"},
      {"smiles": "CC(=O)Oc1ccc(C(=C2CCCCC2)c2ccc(OC(C)=O)cc2)cc1", "cytotoxicity": "-20.8% [at 35.3 µM] (inactive)"},
      {"smiles": "COCC(O)CO", "note": "(centres undefined)", "cytotoxicity": "-1.23% (inactive)"},
      {"smiles": "CC(C)c1nnc2ccc(-c3ocnc3-c3cc(F)ccc3F)cn12", "cytotoxicity": "-2.36% (inactive)"},
      {"smiles": "O=C(CCCCCCCCC#CI)Oc1ccccc1", "cytotoxicity": "4.95% [at 35.3 µM] (inactive)"},
      {"smiles": "Cc1ccc(S)cc1", "cytotoxicity": "0.553% (inactive)"},
      {"smiles": "CO[Si](C)(OC)OC", "cytotoxicity": "-2.13% (inactive)"},
      {"smiles": "CC(C)(C)C(=O)C(Oc1ccc(Cl)cc1)n1ccnc1", "note": "(centres undefined)", "cytotoxicity": "-10.2% [at 35.3 µM] (inactive)"},
      {"smiles": "c1cnc2c(n1)CCCC2", "Potency": "24.5 µM (active)"},
      {"smiles": "c1cc[c]([Bi]([c]2ccccc2)[c]2ccccc2)cc1", "cytotoxicity": "7.94% (inactive)"},
      {"smiles": "CC1CN(c2cc3c(cc2F)c(=O)c(C(=O)O)cn3-c2ccc(F)cc2F)CCN1", "note": "(centres undefined)", "cytotoxicity": "5.97% [at 6.97 µM] (inactive)"},
      {"smiles": "COC(=O)Nc1nc2ccc(C(=O)c3cccs3)cc2[nH]1", "cytotoxicity": "1.21% [at 35.3 µM] (inactive)"},
      {"smiles": "COc1cc2c(cc1OC)-c1cc(=Nc3c(C)cc(C)cc3C)n(C)c(=O)n1CC2", "cytotoxicity": "-9.13% [at 35.3 µM] (inactive)"},
      {"smiles": "COc1cc2c(N3CCN(C(=O)Nc4ccc(OC(C)C)cc4)CC3)ncnc2cc1OCCCN1CCCCC1", "cytotoxicity": "-4% [at 35.3 µM] (inactive)"},
      {"smiles": "OC/C(Br)=C(\\Br)CO", "cytotoxicity": "-1.54% (inactive)"},
      {"smiles": "Cc1nc2ccccn2c(=O)c1CCN1CCC(C(=O)c2ccc(F)cc2)CC1", "cytotoxicity": "-1% [at 35.3 µM] (inactive)"},
      {"smiles": "NC(=O)N(O)[C@@H]1C=C[C@H](Oc2cccc(Oc3ccc(F)cc3)c2)C1", "cytotoxicity": "0.809% (inactive)"},
      {"smiles": "CCc1c2c(nc3ccc(OC(=O)N4CCC(N5CCCCC5)CC4)cc13)-c1cc3c(c(=O)n1C2)COC(=O)[C@]3(O)CC", "cytotoxicity": "0.828% [at 35.3 µM] (inactive)"},
      {"smiles": "CCc1cccc(N(C)C(N)=Nc2cccc3ccccc23)c1", "cytotoxicity": "0.551% [at 35.3 µM] (inactive)"},
      {"smiles": "CN(C(=O)C(Cl)Cl)c1ccc(OC(=O)c2ccco2)cc1", "cytotoxicity": "0.35% [at 35.3 µM] (inactive)"},
      {"smiles": "C/C=C/C=C/CCCCCCCO", "cytotoxicity": "1.17% (inactive)"},
      {"smiles": "O=Cc1c(Cl)cccc1Cl", "cytotoxicity": "-6.41% (inactive)"},
      {"smiles": "O=C(NCCCN1CCOCC1)c1ccc(Cl)cc1", "cytotoxicity": "1.59% [at 35.3 µM] (inactive)"}
    ]},
    {"assay": "A CellTox Green Cytotoxicity Assay to monitor cytotoxicity in HepG2 cells - 32 hour (AID 1224883); further: nearly all actives have a fitted effect of over 50% in size", "conditions": "CellTox Green fluorescence; series mostly up to 76.8 µM; cytotoxicity increase: at the top concentration", "how_it_was_run": "as §1", "values": [
      {"smiles": "CC(CCO)CCc1ccccc1", "note": "(centres undefined)", "cytotoxicity increase": "22.1% (inactive)"},
      {"smiles": "ON(Cc1ccccc1)Cc1ccccc1", "cytotoxicity increase": "12% (inactive)"},
      {"smiles": "CC(C)CCCCCOC(=O)CCCCC(=O)OCCCCCC(C)C", "cytotoxicity increase": "-1.98% (inactive)"},
      {"smiles": "C[Si]1(C)O[Si](C)(C)O[Si](C)(C)O1", "cytotoxicity increase": "-12.4% (inactive)"},
      {"smiles": "CCCCN(CCCC)CCCOC(=O)c1ccc(N)cc1", "cytotoxicity increase": "14.9% [at 35.3 µM] (inactive)"},
      {"smiles": "CCN(CC)CCNC(=O)c1ccc(NC(C)=O)cc1", "cytotoxicity increase": "-2.84% [at 35.3 µM] (inactive)"},
      {"smiles": "CC(C)CCCCCCOC(=O)CCCCC(=O)OCCCCCCC(C)C", "cytotoxicity increase": "-6.21% (inactive)"},
      {"smiles": "C/C(=N/NC(=O)c1ccncc1)C(=O)O", "cytotoxicity increase": "27.6% [at 35.3 µM] (inactive)"},
      {"smiles": "Nc1c(I)cc(I)c(C(=O)N(CCC(=O)O)c2ccccc2)c1I", "cytotoxicity increase": "3.02% [at 35.3 µM] (inactive)"},
      {"smiles": "CCCCCCCCCCCCCCC[C@H](O)[C@@H](N)CO", "Potency": "26.8 µM (active)"},
      {"smiles": "O=C(C(=O)c1ccccc1)c1ccccc1", "cytotoxicity increase": "-7.94% (inactive)"},
      {"smiles": "Cc1ccc(/C=N/n2c(-c3ccccc3)csc2=S)cc1", "cytotoxicity increase": "-6.98% [at 35.3 µM] (inactive)"},
      {"smiles": "CC[C@H](NC(=O)c1cc(F)ccc1NS(=O)(=O)c1cccc2cccnc12)c1ccccc1", "cytotoxicity increase": "26.5% (inactive)"},
      {"smiles": "CC(=O)Oc1ccc(C(=C2CCCCC2)c2ccc(OC(C)=O)cc2)cc1", "cytotoxicity increase": "-15.7% [at 35.3 µM] (inactive)"},
      {"smiles": "COCC(O)CO", "note": "(centres undefined)", "cytotoxicity increase": "-5.12% (inactive)"},
      {"smiles": "CC(C)c1nnc2ccc(-c3ocnc3-c3cc(F)ccc3F)cn12", "cytotoxicity increase": "-9.27% (inactive)"},
      {"smiles": "O=C(CCCCCCCCC#CI)Oc1ccccc1", "cytotoxicity increase": "7.92% [at 35.3 µM] (inactive)"},
      {"smiles": "Cc1ccc(S)cc1", "Potency": "17.4 µM (active)"},
      {"smiles": "CC(C)(C)C(=O)C(Oc1ccc(Cl)cc1)n1ccnc1", "note": "(centres undefined)", "cytotoxicity increase": "1.98% [at 35.3 µM] (inactive)"},
      {"smiles": "c1cnc2c(n1)CCCC2", "Potency": "43.6 µM (active)"},
      {"smiles": "CC1CN(c2cc3c(cc2F)c(=O)c(C(=O)O)cn3-c2ccc(F)cc2F)CCN1", "note": "(centres undefined)", "cytotoxicity increase": "0.181% [at 6.97 µM] (inactive)"},
      {"smiles": "COc1cc2c(N3CCN(C(=O)Nc4ccc(OC(C)C)cc4)CC3)ncnc2cc1OCCCN1CCCCC1", "Potency": "26.8 µM (active)"},
      {"smiles": "OC/C(Br)=C(\\Br)CO", "cytotoxicity increase": "-7.13% (inactive)"},
      {"smiles": "Cc1nc2ccccn2c(=O)c1CCN1CCC(C(=O)c2ccc(F)cc2)CC1", "cytotoxicity increase": "3.86% [at 35.3 µM] (inactive)"},
      {"smiles": "NC(=O)N(O)[C@@H]1C=C[C@H](Oc2cccc(Oc3ccc(F)cc3)c2)C1", "Potency": "38.9 µM (active)"},
      {"smiles": "CN(C(=O)C(Cl)Cl)c1ccc(OC(=O)c2ccco2)cc1", "cytotoxicity increase": "1.95% [at 35.3 µM] (inactive)"},
      {"smiles": "C/C=C/C=C/CCCCCCCO", "cytotoxicity increase": "16.6% (inactive)"},
      {"smiles": "O=Cc1c(Cl)cccc1Cl", "cytotoxicity increase": "-5.34% (inactive)"},
      {"smiles": "O=C(NCCCN1CCOCC1)c1ccc(Cl)cc1", "cytotoxicity increase": "-9.51% [at 35.3 µM] (inactive)"}
    ]}
  ]
}
